Screens: PubChem, National Center for Advancing Translational Sciences (NCATS)
This is a sample that favours compounds with a hit; in the whole collection about 7.8% have one here.
Luciferase inh = firefly luciferase inhibition; Potency, µM (series often up to 57.1 µM), without a hit: at the top dose activity change, negative = inhibition, most hits filed as inhibitors; P08659; actives 2.2% (n = 72,000); purified firefly luciferase, luminescence, 8 min; further: potency means the concentration at half of the fitted maximal effect; on the % scale 0 is the no-effect control and ±100 the full control effect; nearly all actives have a fitted effect of over 40% in size
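Here, luciferase activity is measured as luminescence following an 8 min room-temperature reaction at 10 uM ATP, pH 7.2. Every library sample is titrated.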
TSHR agonist = activates the human thyroid stimulating hormone receptor; P16473; HEK293-CNG-TSHR cells (CNG channel as cAMP sensor), membrane potential dye, cAMP; Potency, µM (top dose mostly 57.1 µM), inactives show at the top dose activation, actives largely listed as activators; actives 0.48% (n = 73,000); active means well fitted activation curve with a large enough effect in the main read-out, with a control signal flat, not every such curve was filed as active; inconclusive means small, poorly fitted or top-dose-only effect, or a change in a side signal; inactive means no such curve, though single readings can be large or run the other way; % of control where 0% means no effect;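 further: the control signal comes from parental cells without the receptor; potency means the concentration at half of the fitted maximal effect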
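cAMP rise detected as CNG-channel membrane depolarization by fluorescent dye (emission 590 nm), 30 min after compound, following 60 min dye loading containing 100 uM RO 20-1724 at room temperature. Cells: TSHR/CNG HEK 293, with parental CNG HEK 293 as control.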
ALOX15 inhib = 15-hLO (ALOX15) enzyme inhibition; P16050; purified 15hLO-1, xylenol orange hydroperoxide absorbance; actives 1.4% (n = 74,000); Potency, µM (highest dose often 57.1 µM), for the others: at the top dose activity change, negative = inhibition, actives largely listed as inhibitors; further: potency means the concentration at half of the fitted maximal effect; on the % scale 0 is the no-effect control and ±100 the full control effect; nearly all actives have a fitted effect of over 55% in size
Target sequence (P16050 whole entry, looked up): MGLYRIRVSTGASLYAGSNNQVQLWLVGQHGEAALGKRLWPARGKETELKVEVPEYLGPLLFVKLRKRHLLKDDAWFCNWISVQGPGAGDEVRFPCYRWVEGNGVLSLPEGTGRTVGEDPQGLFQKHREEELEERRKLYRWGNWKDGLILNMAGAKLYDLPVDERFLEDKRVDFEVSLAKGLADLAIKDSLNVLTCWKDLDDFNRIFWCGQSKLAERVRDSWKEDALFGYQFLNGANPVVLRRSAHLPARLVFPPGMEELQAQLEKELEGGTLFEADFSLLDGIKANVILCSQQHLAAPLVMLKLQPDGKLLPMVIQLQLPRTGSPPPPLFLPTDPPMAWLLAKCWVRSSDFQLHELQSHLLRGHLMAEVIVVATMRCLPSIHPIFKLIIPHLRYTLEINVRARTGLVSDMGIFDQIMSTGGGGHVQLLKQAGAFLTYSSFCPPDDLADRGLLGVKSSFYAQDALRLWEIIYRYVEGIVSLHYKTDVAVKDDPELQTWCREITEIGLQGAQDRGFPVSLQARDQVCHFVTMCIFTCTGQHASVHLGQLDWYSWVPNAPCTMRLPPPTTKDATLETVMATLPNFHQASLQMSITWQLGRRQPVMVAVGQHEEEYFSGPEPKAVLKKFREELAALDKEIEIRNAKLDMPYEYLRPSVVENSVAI
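Purified human 15hLO-1 (40 nM) in 25 mM Hepes pH 7.5, 0.01% Triton X-100, preincubated 15 min RT with compound, then 50 uM arachidonic acid for 6 min. Hydroperoxide read by ferrous/xylenol orange, 30 min; 573/405 nm absorbance ratio gave progress.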
HEK293 cAMP ctrl = counter-screen for TSHR agonists: cAMP increase in parental HEK293; parental HEK293 CNG cAMP sensor, membrane potential fluorescence; Potency, µM (highest dose often 57.1 µM), for inactives: top-dose activation, actives largely listed as activators; actives 2.5% (n = 73,000); AID 938; further: potency means the concentration at half of the fitted maximal effect; % of control where 0% means no effect; nearly all actives have a fitted effect of over 55% in size
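Parental HEK 293 cells stably expressing a cAMP-gated CNG channel were loaded with membrane potential dye containing 100 uM RO 20-1724 for 60 min. Compound added for 30 min; depolarization read as fluorescence intensity at 590 nm.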
Tau fil binding = tau filament binding; P10636; recombinant tau filaments, thioflavin S fluorescence, 15 h; filaments grown with octadecylsulfate alongside compound; Potency, µM (top dose mostly 57.1 µM), without a hit: top-dose activity change, negative = inhibition; actives 2% (n = 71,000); AID 596;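 further: potency means the concentration at half of the fitted maximal effect; on the % scale 0 is the no-effect control and ±100 the full control effect; actives lower thioflavin S fluorescence by blocking filaments or displacing dye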
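Recombinant tau protein (human, 1 uM final) plus 30 uM ODS in HEPES pH 7.4 with NaCl, DTT and thioflavine S. Compound present from the start; fluorescence at 510 nm after 15 h, 37 C.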
Bst PK mod = modulators of Bacillus stearothermophilus pyruvate kinase. AID 361. Potency, µM. purified pyruvate kinase, luminescence ATP production; ribose 5-phosphate activator present at AC10. actives 1.2% (n = 51,000); in the data active means potency below about 11 µM; inconclusive means mostly about 12 µM to 25 µM;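 the screen sought inhibitors and activators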;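 further: potency means the concentration at half of the fitted maximal effect; scaled between full activation by ribose 5 phosphate and full inhibition by luteolin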
tau ThS displ = compounds binding human tau filaments, displacing Thioflavin S; shares compounds with Tau fil binding; recombinant tau filaments, Thioflavin S fluorescence displacement; Potency, µM; actives 40% (n = 60); calls by dose curve
aSyn ThS bind = compounds binding human alpha-synuclein fibrils, displacing Thioflavin S; shares compounds with Tau fil binding; Potency, µM; recombinant alpha-synuclein fibrils, ThS fluorescence displacement; actives 40% (n = 60); AID 937; calls by dose curve
Abeta ThS displ = displaces Thioflavin S from Abeta1-42 fibrils; shares compounds with Tau fil binding; Abeta1-42 fibrillization, thioflavin S fluorescence, overnight 37 C; Potency, µM; actives 50% (n = 60); AID 956; calls by dose curve
* marks the source's active call; other numbers are inactive results; i = inactive; ? = inconclusive; nt = no result shown; [ ] = dose if it differs, or a comment. Unless noted, the call rests on the fitted dose curve; in most records, active means well fitted curve in the direction sought with a large enough effect; inconclusive means small, poorly fitted or top-dose-only effect, or another doubt; inactive means no such curve, though single readings can be large; an effect the other way counts as inactive or inconclusive.

SMILES	Luciferase inh	TSHR agonist	ALOX15 inhib	HEK293 cAMP ctrl	Tau fil binding	Bst PK mod	tau ThS displ	aSyn ThS bind	Abeta ThS displ
N=C(N)c1ccc(N=Nc2c(O)ccc3c2[nH]c2ccccc23)cc1	-4.0%[11.4 µM]	-9.0%[11.4 µM]	49.3%[11.4 µM]	-15.7%[11.4 µM]	1µM*	nt	0.81µM*	2.62µM*	1.03µM*
Cc1cc(C(=O)Nc2ccc(N3CCOCC3)cc2)c2ccccc2n1	1.8%	-1.7%	2.0%	-9.0%	7.94µM*	>57	i	i	i
CC(=O)N1CCN(c2ccc(NCc3ccc(C)cc3)cc2)CC1	-0.9%	0.7%	12.6µM*	0.8%	?	>57	nt	nt	nt
COCCOC(=O)c1c(C)oc2ccc(OCC=C(C)C)cc12	nt	?	-8.5%	?	nt	nt	nt	nt	nt
COc1ccc2[nH]cc(CCNc3ncncc3-c3ccc(N(C)C)cc3)c2c1	-4.5%[2.29 µM]	6.8%	-1.9%	-8.9%	25.1µM*	nt	nt	nt	nt
CCN(CC)CCCCNC(=O)c1ccc(Cc2nc3ccccc3[nH]2)cc1	nt	-3.0%	0.9%	-6.0%	nt	nt	nt	nt	nt
O=C(c1ccccc1)c1ccc(N2CCOCC2)c(F)c1	?	nt	31.6µM*	25.5%	-22.1%	nt	nt	nt	nt
COc1ccc(OC)c(NC(=O)CSCc2cnn(-c3ccccc3)c2-n2cccc2)c1	-1.0%	?	-14.0%	25.1µM*	-6.2%	>57	nt	nt	nt
CN1c2cccc3cccc(c23)N(C)C1(C)C	1.3%	-4.1%	-12.3%	0.8%	-80.8%	nt	i	?	?
CCOC(=O)C1CCN(S(=O)(=O)c2cccc3nonc23)CC1	1.7%	7.8%	-20.4%	9.3%	-11.1%	>57	i	i	i
CC(C(=O)NCc1ccc2c(c1)OCO2)N1c2cccc3cccc(c23)S1(=O)=O (stereo not drawn)	-0.7%	?	-12.3%	?	-5.3%	0.94*	nt	nt	nt
Cc1ccc(NC(=O)C2CCN(S(=O)(=O)c3cccc4nonc34)CC2)nc1	0.9%	?	-0.6%	?	-19.5%	>57	nt	nt	nt
CCOC(=O)C1=C(CSc2nc(C)ccc2C#N)OC(N)=C(C#N)C1c1cccc(OC)c1OC (stereo not drawn)	-6.5%	12.9%	20µM*	19.0%	0.5%	>57	nt	nt	nt
Cc1c(C)n(CC(O)CN2CCCCCC2)c2ccccc12 (stereo not drawn)	0.9%	9.4%	?	18.9%	12.6µM*	nt	nt	nt	nt
CCOC(=O)N1CCc2c(sc3c2C(=O)NC(c2ccc(-c4ccc(Cl)cc4)o2)N3)C1 (stereo not drawn)	-1.8%	-11.8%[11.4 µM]	-2.4%	-6.9%	0.631µM*	>57	i	i	i
N#CC(C(=O)NCCc1ccccc1)c1nc2ccccc2nc1N1CCCCC1 (stereo not drawn)	0.4%	7.9%	-8.5%	21.0%	-5.4%	>57	?	?	?
CN(C)c1ccc(NC(=S)c2ccccn2)cc1	0.794µM*	-28.4%	3.2%	-15.4%	5.01µM*	nt	7.11µM*	8.88µM*	6.24µM*
O=C1C=CC2(OCCCO2)C(Br)=C1	nt	-3.7%[11.4 µM]	7.1%[11.4 µM]	-2.9%[11.4 µM]	nt	nt	nt	nt	nt
COc1ccc2[nH]cc(CCNc3ncnc4ccc(-c5ccccc5OC)cc34)c2c1	1.2%[2.29 µM]	-3.2%	5.1%	-12.7%	225.4%	nt	nt	nt	nt
N#Cc1ccsc1NC(=O)CSc1ncnc2ccccc12	2.0%	18.1%	-3.0%	21.6%	20µM*	>57	nt	nt	nt
Cc1ccc(C(=O)Nc2ncc(Cc3ccccc3)s2)o1	12.6µM*	6.1%	1.5%	11.1%	12.1%	?	nt	nt	nt
COc1ccccc1-c1nc(NCCc2cnc[nH]2)c2ccccc2n1	-2.9%[2.29 µM]	-8.6%	20.0%	-3.2%	-28.4%	nt	nt	nt	nt
Nc1ccc(Nc2ccccc2N)cc1	-14.7%	-18.7%	?	-20.4%	-120.0%	nt	2.77µM*	2.32µM*	2.05µM*
O=C1c2oc3ccccc3c(=O)c2C(c2ccc(Cl)cc2)N1c1ncccn1 (stereo not drawn)	6.7%	-18.2%	12.4%	-3.4%	-15.0%	>57	nt	nt	nt
COC(=O)[C@@]1(Cc2ccc(OC)cc2)[C@H]2c3cc(C(=O)N(C)C)n(CCO)c3C[C@H]2CN1C(=O)c1ccccc1	nt	18.0%	nt	3.3%	-2.3%	nt	nt	nt	nt
SMILES	Luciferase inh	TSHR agonist	ALOX15 inhib	HEK293 cAMP ctrl	Tau fil binding	Bst PK mod	tau ThS displ	aSyn ThS bind	Abeta ThS displ
CCOc1cc2[nH]c(=O)n(CCCCC(=O)NC3CCCCC3)c(=O)c2cc1OCC	0.8%	?	7.5%	?	-39.1%	>57	i	i	i
O=C(Nc1ccc2c(c1)nc1n2CCN(Cc2ccccc2)C1)c1cccs1	-5.2%	3.8%	-6.5%	18.4%	-28.0%	nt	nt	nt	nt
CC(C)CN1CCC2(CC1)CCN(C(=O)c1csnn1)CC2	-0.5%[11.4 µM]	-0.4%	5.4%	3.2%	-6.7%	nt	nt	nt	nt
CC1CCC2C(=O)OC(Cc3ccccc3)CN2C1c1ccc(Br)cc1 (stereo not drawn)	nt	?	-1.1%[11.4 µM]	?	nt	nt	nt	nt	nt
COc1ccc(S(=O)(=O)Nc2c(C(=O)O)[nH]c3ccccc23)c(OC)c1	1.7%	5.2%	-2.1%	3.3%	-9.0%	>57	nt	nt	nt
COc1ccc(Cc2ccccc2C(=O)O)c2ccccc12	1.6%[11.4 µM]	5.2%[11.4 µM]	3.2%[11.4 µM]	-1.1%[11.4 µM]	-5.8%[11.4 µM]	nt	nt	nt	nt
Nc1ccccc1C#Cc1ccccc1	nt	-2.9%	nt	-7.2%	?	nt	nt	nt	nt
Cc1ccccc1-c1ccc2ncnc(NCCN3CCOCC3)c2c1	-13.1%[2.29 µM]	?	17.7%	?	1.7%	nt	nt	nt	nt
CCOC(=O)c1snc2c(=O)[nH]cnc12	0.8%	7.4%	18.4%	8.0%	2.1%	>57	nt	nt	nt
Cc1ccc(C)n1-c1ccc(-c2nnco2)cc1	0.0%	2.2%	-16.2%	3.9%	-8.4%	>57	nt	nt	nt
Cc1cc(NC(=O)c2cc3nc(C4CC4)cc(C(F)(F)F)n3n2)no1	0.6%	-21.3%	-5.4%	2.9%	-7.2%	>57	?	i	?
